# PubChem BioAssay AID2845 (The Scripps Research Institute Molecular Screening Center, 2010)
# Out of some 2,300 compounds screened, about 2,000 (87%) were called active. The set was probably picked from earlier hits. These entries were drawn from the full list. Unmarked numbers belong to inactive results. Cut-off read from the data, not from the text of the source: active = activation above about 49%; inactive = the rest.
# Biological target: Aryl hydrocarbon receptor (Homo sapiens) (UniProt P35869)
# Sequence (P35869 whole entry, looked up): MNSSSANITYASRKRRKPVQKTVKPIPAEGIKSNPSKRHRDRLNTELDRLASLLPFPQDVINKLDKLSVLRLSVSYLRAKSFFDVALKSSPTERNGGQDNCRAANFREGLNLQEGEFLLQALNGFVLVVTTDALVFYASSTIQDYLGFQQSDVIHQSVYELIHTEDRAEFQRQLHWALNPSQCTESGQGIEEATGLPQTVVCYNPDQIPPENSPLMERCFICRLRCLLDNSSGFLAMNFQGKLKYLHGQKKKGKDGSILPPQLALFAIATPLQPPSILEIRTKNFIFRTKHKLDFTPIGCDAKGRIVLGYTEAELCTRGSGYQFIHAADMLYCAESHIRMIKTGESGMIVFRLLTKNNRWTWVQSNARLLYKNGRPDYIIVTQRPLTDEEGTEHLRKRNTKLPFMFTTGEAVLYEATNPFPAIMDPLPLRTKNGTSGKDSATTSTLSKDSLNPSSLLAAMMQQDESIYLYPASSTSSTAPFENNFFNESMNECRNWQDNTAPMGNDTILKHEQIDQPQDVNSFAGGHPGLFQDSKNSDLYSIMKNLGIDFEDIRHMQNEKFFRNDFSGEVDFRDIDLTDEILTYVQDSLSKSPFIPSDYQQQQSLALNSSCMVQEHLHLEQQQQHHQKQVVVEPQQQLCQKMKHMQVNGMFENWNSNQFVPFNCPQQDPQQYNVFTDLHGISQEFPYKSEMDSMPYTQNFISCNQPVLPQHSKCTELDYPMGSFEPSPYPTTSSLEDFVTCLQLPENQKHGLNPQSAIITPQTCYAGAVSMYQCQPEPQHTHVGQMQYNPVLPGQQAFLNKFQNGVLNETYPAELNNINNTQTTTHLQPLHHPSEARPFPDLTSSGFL
# Assay: activators of human aryl hydrocarbon receptor reporter – cell-based, luminescence, luciferase reporter, confirmation (AID 2845);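 note: HepG2 hepatoma cells carrying a DRE-driven firefly luciferase reporter; 0% = vehicle wells and 100% = reference agonist wells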
# Conditions: human cells, AHR-responsive luciferase reporter, at 9 µM, hits give high values
row,SMILES,activation
1,O=C(CC1Nc2ccccc2NC1=O)Nc1ccccc1 (configuration not stated),119% (active)
2,O=C(Nc1cccc(Cl)c1)C1CCCN(c2cnccn2)C1 (configuration not stated),73% (active)
3,O=C(NCCCn1ccnc1)c1cc(-c2ccccc2)on1,323% (active)
4,CNC(=O)c1ccc2nc(NC(C)=O)sc2c1,22.7%
5,O=C(N/N=C/c1ccco1)c1ccc(C(=O)N/N=C/c2ccco2)o1,73.2% (active)
6,COc1cccc(-c2nc3cc(C)ccc3o2)c1,47% (active)
7,O=C(Nc1ccc(C2CC2(Cl)Cl)cc1)c1cccc([N+](=O)[O-])c1 (configuration not stated),96.2% (active)
8,CN(C)c1nc(Nc2ccc(Cl)c(Cl)c2)nc(N(C)C)n1,129% (active)
9,COc1cccc(-n2c(SCC(=O)NC3CCCCC3)nc3n[nH]c(C)c3c2=N)c1,83.7% (active)
10,Cc1cccc(NC(=O)c2ccc3ccccc3n2)n1,128% (active)
11,Cn1c(SCC(=O)c2ccccc2)ncc(C(=O)Nc2ccc(F)cc2)c1=O,120% (active)
12,CC(=O)Nc1ccc(-c2nc3ccccc3o2)cc1,-4.38%
13,Cc1cc(N2CCOCC2)nc(-c2ccc(Br)cc2)n1,60.3% (active)
14,COc1cc(/C=N/N=C(\N)c2nonc2N)cc(OC)c1OC,101% (active)
15,CSc1ncccc1C(=O)Nc1nc2ccc(F)cc2s1,-8.12%
16,O=C(Cn1c(NCCO)nc2ccccc21)c1ccc(Cl)cc1Cl,115% (active)
17,C(=N\Nc1ccc2ccccc2n1)/c1ccc2c(c1)OCO2,-10.8%
18,COc1cc2ccccc2cc1C(=O)Nc1ccc(N2CCOCC2)cc1,118% (active)
19,O=C(NC1CC1)C1=C[C@H](c2c[nH]c3ccccc23)C[C@H](OCc2ccc(CO)cc2)O1,27.6%
20,O=C(Nn1c(-c2ccc(Cl)cc2)nc2ccccc2c1=O)c1cccnc1Cl,28.5%
21,O=C(CSc1ccccn1)Nc1nc2c(ccc3ccccc32)s1,130% (active)
22,N#C/C(=C(/O)COc1cccc2ccccc12)c1nc2ccccc2[nH]1,84.1% (active)
23,C=CCNC(=O)CSc1nc2sc(C)c(C)c2c(=O)[nH]1,53% (active)

row,SMILES,activation
1,COc1ccc2nc(Nc3nc(-c4ccncc4)cs3)sc2c1,101% (active)
2,CC(C)n1ncc2c(C(=O)Nc3ccc(CC#N)cc3)cc(C3CC3)nc21,25.4%
3,C/C(CC1CC(C)(C)OC1=O)=N/Nc1nc(-c2ccccc2)cs1 (configuration not stated),-2.24%
4,Cc1ccnc(-n2sc3ccccc3c2=O)n1,55.4% (active)
5,CCOC(=O)c1ccc2[nH]c3c(c2c1)CCCC3NC=O (configuration not stated),89.1% (active)
6,CCOC(=O)N1CCN(C(=O)c2cc3c(-c4ccc(Cl)cc4)nn(C)c3s2)CC1,85.9% (active)
7,O=C(Nc1ccc(C(F)(F)F)cc1)c1cccc(-n2cnnn2)c1,106% (active)
8,COc1cccc(OC)c1C(=O)Nc1ccc(N2CCCCC2)cc1,80.7% (active)
9,Cc1c(C(=O)NCC(c2ccco2)N2CCCC2)oc2ccc(Cl)cc12 (configuration not stated),75.5% (active)
10,COc1ccc(C(=O)Nc2ccccc2C(=O)N/N=C/c2ccccc2OC)cc1,66.5% (active)
11,Cn1nc(-c2ccc(Cl)cc2)c2cc(C(=O)NCc3ccco3)sc21,148% (active)
12,NS(=O)(=O)c1ccc(-c2ccc(/C=C3\SC(=O)NC3=O)o2)cc1,116% (active)
13,O=C(CCCCn1c(=O)[nH]c2ccccc2c1=O)NCc1ccc2c(c1)OCO2,56.1% (active)
14,CC(C)n1cnc2c(Nc3cccc(Cl)c3)nc(N(CCO)CCCO)nc21,11.4%
15,Cc1ccc(-c2nc(C#N)c(NCCCn3ccnc3)o2)cc1,107% (active)
16,Cc1cc(O)c(C(=O)/C=C/c2c(F)c(F)c(F)c(F)c2F)c(=O)o1,69.7% (active)
17,CSc1ccc(C#N)cc1NC(=O)c1ccc(Cl)cc1,86.5% (active)
18,Cc1cccc(NC(=O)Nc2ccc3c(c2)OCO3)n1,123% (active)
19,Cc1ccnc(NC(=O)c2ccc(Cl)c([N+](=O)[O-])c2)c1,60.8% (active)
20,Cc1nc2sc(C(=O)c3ccccc3)c(N)c2c2c1CCCC2,97.5% (active)
21,O=C(Nc1ccc(Cl)cn1)c1cnn2cccnc12,179% (active)
22,COc1ccccc1NC(=O)C1=C(C)NC2=C(C(=O)CCC2)C1c1ccc(C)o1 (configuration not stated),110% (active)
23,CC1Cc2ccccc2N1C(=O)CSc1nnc(C2CC2)n1C (configuration not stated),47.2% (active)

row,SMILES,activation
1,COc1ccc(NC(=O)c2ccco2)cc1NC(=O)c1ccc(C#N)cc1F,71.7% (active)
2,c1cnc(N2CCN(c3ccc4ccccc4n3)CC2)nc1,96.5% (active)
3,CC(C)C(=O)Nc1c(C(=O)c2ccc(F)cc2)oc2ccccc12,84.4% (active)
4,Cc1cccc(Nc2nc(-c3ccccc3)cs2)n1,131% (active)
5,Cc1nnc(NC(=O)/C=C/c2ccco2)s1,127% (active)
6,CCSc1ccccc1C(=O)Nc1ccc2c(c1)OCO2,101% (active)
7,CCn1c2ccccc2c2cc(NC(=O)C/C(C)=N/NC(=O)c3ccccc3N)ccc21,61.5% (active)
8,Clc1ccc(Nc2nc(-c3cccs3)cs2)nc1,141% (active)
9,O=C(Nc1ccc(-c2csc(Nc3cccc(C(F)(F)F)c3)n2)cc1)c1cccc(C(F)(F)F)c1,4.55%
10,CCc1nc(Nc2ccc3nccnc3c2)c2oc3ccccc3c2n1,120% (active)
11,NC(=O)Nc1ccccc1C(=O)NCCc1ccccc1,106% (active)
12,CN(C)S(=O)(=O)Oc1ccccc1C(=O)Nc1ccccc1Cl,99.1% (active)
13,O=C(N/N=C/c1c[nH]c2ccccc12)c1cc2ccccc2o1,42.3%
14,CCOc1ccccc1NC(=O)c1cccnc1,121% (active)
15,O=C(Nc1cc(S(=O)(=O)Nc2ccc(Cl)cc2)ccc1O)c1ccc(F)cc1F,103% (active)
16,Brc1ccc(C2CC(c3ccccc3)=Nc3ccccc3N2)cc1 (configuration not stated),80.8% (active)
17,CCNC(=S)N1CCC(c2nc3cc(C)c(C)cc3[nH]2)CC1,25.5%
18,C/C(=N\NC(=O)CNc1cccc2ccccc12)c1ccc(Br)s1,79.5% (active)
19,Cc1ccc(NC(=O)NNC(=O)c2sccc2-n2cccc2)cc1,101% (active)
20,C/C(=N\NC(=O)c1cccnc1)c1ccc(-n2ccnc2)cc1,86.3% (active)
21,CCOC(=O)c1nc(-c2ccc3c(c2)OCO3)[nH]c1C,68.3% (active)
